# Test results as given in paper PMC7862700, “An all-to-all approach to the identification of sequence-specific readers for epigenetic DNA modifications on cytosine”.
# Legend:
# Assay in all cases: DAPPL (digital affinity profiling via proximity ligation, sequencing); 10 mM Tris-HCl pH 7.5, 50 mM NaCl, 1 mM DTT, 4% glycerol, room temperature, 30 min; GST-TFs on glutathione beads, 16-mer random dsDNA library, 0.1% formaldehyde crosslink after washing; high values mean tight binding
# FLI1 = molecular target: T1, FLI1 (Homo sapiens, UniProt Q01543 1-452); details: protein: recombinant; tags: N-terminal GST; dsDNA, one strand shown
# T1 sequence: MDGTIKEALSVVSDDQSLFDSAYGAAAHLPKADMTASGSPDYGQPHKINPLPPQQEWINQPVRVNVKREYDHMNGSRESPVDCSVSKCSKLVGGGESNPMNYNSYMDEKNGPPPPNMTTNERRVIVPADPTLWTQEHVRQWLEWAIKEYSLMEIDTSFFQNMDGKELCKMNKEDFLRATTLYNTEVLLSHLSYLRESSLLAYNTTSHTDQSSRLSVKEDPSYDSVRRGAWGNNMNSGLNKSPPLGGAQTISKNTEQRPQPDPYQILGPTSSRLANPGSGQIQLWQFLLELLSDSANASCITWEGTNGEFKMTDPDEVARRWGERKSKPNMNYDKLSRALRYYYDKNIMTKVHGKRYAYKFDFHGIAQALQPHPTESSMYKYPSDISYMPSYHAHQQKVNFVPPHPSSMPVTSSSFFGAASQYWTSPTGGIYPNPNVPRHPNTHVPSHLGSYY
# Summary of the method: (§1)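 A tag-only sample was pooled with DNA-barcoded human transcription factors that had been expressed in yeast as GST fusions and captured on glutathione beads. The pools were incubated for 30 min at room temperature with 200 nmole of a random double-stranded 16-mer DNA library in Tris/NaCl/DTT/glycerol buffer, then washed, crosslinked with 0.1% formaldehyde, proximity-ligated (BsaI/T4 ligase, 1 h, 37 °C), PCR-amplified and sequenced on an Illumina NextSeq500. Binding signal is each hexamer's read frequency for a factor divided by its frequency for the tag-only sample.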
# ELK1 = molecular target: T2, ELK1 (Homo sapiens, UniProt P19419 1-428); details: protein: recombinant; tags: N-terminal GST; dsDNA, one strand shown
# T2 sequence: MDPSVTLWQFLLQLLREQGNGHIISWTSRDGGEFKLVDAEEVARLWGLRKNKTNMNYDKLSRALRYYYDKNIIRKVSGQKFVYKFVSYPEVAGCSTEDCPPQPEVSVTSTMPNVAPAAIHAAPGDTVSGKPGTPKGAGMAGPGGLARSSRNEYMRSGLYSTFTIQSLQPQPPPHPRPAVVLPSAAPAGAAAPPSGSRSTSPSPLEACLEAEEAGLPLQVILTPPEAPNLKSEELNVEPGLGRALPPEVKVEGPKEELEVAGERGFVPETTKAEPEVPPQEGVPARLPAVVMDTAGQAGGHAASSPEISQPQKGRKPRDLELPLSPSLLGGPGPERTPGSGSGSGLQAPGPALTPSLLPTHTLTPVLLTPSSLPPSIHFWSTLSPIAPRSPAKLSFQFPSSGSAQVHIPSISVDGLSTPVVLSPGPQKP
# Summary of the method: as §1
# GABPA = molecular target: T3, GABPA (Homo sapiens, UniProt Q06546 1-454); details: protein: recombinant; tags: N-terminal GST; dsDNA, one strand shown
# T3 sequence: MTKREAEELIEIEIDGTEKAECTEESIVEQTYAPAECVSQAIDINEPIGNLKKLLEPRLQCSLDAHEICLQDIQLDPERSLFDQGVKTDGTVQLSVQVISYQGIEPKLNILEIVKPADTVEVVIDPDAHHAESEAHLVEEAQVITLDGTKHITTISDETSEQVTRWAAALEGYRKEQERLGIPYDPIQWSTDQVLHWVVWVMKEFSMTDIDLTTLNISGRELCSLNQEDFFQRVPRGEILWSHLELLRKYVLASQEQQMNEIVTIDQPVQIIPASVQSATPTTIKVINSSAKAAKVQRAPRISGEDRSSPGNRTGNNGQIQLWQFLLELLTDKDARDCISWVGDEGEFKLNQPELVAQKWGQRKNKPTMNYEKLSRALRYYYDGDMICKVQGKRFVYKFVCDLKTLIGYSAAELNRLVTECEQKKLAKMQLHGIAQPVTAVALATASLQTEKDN
# Summary of the method: as §1
# ERG = molecular target: T4, ERG (Homo sapiens, UniProt P11308 1-479); details: protein: recombinant; tags: N-terminal GST; dsDNA, one strand shown
# T4 sequence: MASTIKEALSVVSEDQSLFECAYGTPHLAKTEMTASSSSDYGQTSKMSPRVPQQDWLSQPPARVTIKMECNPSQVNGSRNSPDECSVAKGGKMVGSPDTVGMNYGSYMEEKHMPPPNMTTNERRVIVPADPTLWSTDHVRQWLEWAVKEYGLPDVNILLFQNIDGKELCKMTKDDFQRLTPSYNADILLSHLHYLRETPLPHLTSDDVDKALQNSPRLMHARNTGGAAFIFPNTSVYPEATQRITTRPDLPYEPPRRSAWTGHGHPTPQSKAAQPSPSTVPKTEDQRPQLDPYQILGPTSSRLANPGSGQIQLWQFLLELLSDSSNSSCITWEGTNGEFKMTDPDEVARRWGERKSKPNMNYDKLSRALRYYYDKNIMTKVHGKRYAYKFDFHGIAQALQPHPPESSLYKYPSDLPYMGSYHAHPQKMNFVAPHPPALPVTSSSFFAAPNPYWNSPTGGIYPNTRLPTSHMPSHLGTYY
# Summary of the method: as §1
# ELF1 = ELF1 (Homo sapiens, UniProt P32519 1-619); details: protein: recombinant; tags: N-terminal GST; dsDNA, one strand shown
# Summary of the method: as §1
# EHF = molecular target: T5, EHF (Homo sapiens, UniProt Q9NZC4 1-300); details: protein: recombinant; tags: N-terminal GST; dsDNA, one strand shown
# T5 sequence: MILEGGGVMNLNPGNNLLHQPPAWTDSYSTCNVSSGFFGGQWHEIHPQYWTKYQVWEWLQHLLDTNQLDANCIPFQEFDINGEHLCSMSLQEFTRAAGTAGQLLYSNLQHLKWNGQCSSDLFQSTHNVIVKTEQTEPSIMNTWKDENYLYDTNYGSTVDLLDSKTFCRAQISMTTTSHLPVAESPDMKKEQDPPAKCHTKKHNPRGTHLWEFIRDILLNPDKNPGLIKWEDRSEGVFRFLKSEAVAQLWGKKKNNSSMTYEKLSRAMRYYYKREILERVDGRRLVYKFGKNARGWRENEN
# Summary of the method: as §1
# SPI1 = SPI1 (Homo sapiens, UniProt P17947 1-270); details: protein: recombinant; tags: N-terminal GST; dsDNA, one strand shown
# Summary of the method: as §1
# SPIB = SPIB (Homo sapiens, UniProt Q01892 1-262); details: protein: recombinant; tags: N-terminal GST; dsDNA, one strand shown
# Summary of the method: as §1
# ELK3 = molecular target: T6, ELK3 (Homo sapiens, UniProt P41970 1-407); details: protein: recombinant; tags: N-terminal GST; dsDNA, one strand shown
# T6 sequence: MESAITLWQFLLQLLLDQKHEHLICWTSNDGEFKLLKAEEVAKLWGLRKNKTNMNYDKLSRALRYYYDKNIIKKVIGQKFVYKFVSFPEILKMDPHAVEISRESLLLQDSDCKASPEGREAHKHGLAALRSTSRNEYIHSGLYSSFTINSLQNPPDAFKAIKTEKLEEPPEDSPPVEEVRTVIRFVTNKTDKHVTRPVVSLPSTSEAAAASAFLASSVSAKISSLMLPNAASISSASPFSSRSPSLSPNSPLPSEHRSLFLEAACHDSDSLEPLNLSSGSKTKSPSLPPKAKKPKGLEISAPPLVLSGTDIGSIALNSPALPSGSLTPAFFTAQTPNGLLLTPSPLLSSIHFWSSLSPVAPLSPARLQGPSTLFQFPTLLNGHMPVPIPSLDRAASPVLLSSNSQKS
# Summary of the method: as §1
# FEV = molecular target: T7, FEV (Homo sapiens, UniProt Q99581 1-238); details: protein: recombinant; tags: N-terminal GST; dsDNA, one strand shown
# T7 sequence: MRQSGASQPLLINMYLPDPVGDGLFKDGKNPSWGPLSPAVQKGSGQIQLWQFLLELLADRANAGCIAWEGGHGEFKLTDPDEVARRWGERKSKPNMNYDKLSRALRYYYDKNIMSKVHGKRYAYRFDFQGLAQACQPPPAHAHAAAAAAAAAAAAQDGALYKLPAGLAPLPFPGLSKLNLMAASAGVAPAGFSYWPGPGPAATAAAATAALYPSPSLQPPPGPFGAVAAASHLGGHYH
# Summary of the method: as §1
# ETV5 = ETV5 (Homo sapiens, UniProt P41161 1-510); details: protein: recombinant; tags: N-terminal GST; dsDNA, one strand shown
# Summary of the method: as §1
# HSF1 = HSF1 (Homo sapiens, UniProt Q00613 1-529); details: protein: recombinant; tags: N-terminal GST; chain copies: 3; dsDNA, one strand shown
# Summary of the method: as §1
# SPIC = molecular target: T8, SPIC (Homo sapiens, UniProt Q8N5J4 1-248); details: protein: recombinant; tags: N-terminal GST; dsDNA, one strand shown
# T8 sequence: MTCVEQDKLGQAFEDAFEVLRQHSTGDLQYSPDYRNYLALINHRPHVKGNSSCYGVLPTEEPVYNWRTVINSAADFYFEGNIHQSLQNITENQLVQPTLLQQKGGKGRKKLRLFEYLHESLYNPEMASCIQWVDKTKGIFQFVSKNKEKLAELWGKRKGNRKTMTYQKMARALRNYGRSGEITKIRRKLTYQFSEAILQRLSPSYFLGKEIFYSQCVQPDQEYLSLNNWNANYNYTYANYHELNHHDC
# Summary of the method: as §1
# ELF4 = ELF4 (Homo sapiens, UniProt Q99607 1-663); details: protein: recombinant; tags: N-terminal GST; dsDNA, one strand shown
# Summary of the method: as §1
# ELK4 = molecular target: T9, ELK4 (Homo sapiens, UniProt P28324-2 1-405); details: protein: recombinant; tags: N-terminal GST; dsDNA, one strand shown
# T9 sequence: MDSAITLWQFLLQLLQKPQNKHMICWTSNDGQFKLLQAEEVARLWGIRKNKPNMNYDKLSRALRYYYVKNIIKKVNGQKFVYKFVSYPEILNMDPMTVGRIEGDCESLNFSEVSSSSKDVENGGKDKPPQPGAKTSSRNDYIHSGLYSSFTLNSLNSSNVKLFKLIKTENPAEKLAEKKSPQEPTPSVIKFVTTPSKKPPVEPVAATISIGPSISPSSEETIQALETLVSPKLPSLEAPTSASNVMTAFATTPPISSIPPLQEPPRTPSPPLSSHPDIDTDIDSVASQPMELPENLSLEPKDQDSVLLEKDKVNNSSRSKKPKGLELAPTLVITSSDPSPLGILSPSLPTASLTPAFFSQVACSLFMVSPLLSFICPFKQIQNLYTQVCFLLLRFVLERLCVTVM
# Summary of the method: as §1
# ETV2 = molecular target: T10, ETV2 (Homo sapiens, UniProt O00321 1-342); details: protein: recombinant; tags: N-terminal GST; dsDNA, one strand shown
# T10 sequence: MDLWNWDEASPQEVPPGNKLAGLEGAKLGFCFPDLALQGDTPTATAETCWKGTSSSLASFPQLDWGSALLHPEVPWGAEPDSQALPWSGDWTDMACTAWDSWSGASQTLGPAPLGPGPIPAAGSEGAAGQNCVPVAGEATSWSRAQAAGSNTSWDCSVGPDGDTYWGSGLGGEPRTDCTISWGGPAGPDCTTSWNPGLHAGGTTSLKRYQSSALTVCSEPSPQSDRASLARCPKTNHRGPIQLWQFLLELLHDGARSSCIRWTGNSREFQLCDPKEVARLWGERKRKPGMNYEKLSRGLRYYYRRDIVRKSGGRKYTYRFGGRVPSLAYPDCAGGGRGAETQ
# Summary of the method: as §1
# ELF3 = molecular target: T11, ELF3 (Homo sapiens, UniProt P78545 1-371); details: protein: recombinant; tags: N-terminal GST; dsDNA, one strand shown
# T11 sequence: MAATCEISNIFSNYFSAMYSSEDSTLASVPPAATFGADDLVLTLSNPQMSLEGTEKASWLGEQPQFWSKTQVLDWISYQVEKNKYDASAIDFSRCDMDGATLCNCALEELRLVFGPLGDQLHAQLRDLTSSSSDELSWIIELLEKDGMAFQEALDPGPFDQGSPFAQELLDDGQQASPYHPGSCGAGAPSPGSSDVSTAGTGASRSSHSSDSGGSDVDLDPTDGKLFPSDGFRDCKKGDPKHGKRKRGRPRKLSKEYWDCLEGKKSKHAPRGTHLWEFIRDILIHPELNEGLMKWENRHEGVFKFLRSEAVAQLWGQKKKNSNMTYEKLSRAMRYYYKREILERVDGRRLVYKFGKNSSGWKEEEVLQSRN
# Summary of the method: as §1
# CRX = CRX (Homo sapiens, UniProt O43186 1-299); details: protein: recombinant; tags: N-terminal GST; dsDNA, one strand shown
# Summary of the method: as §1
# ETV1 = ETV1 (Homo sapiens, UniProt P50549 1-477); details: protein: recombinant; tags: N-terminal GST; dsDNA, one strand shown
# Summary of the method: as §1
# Chain of HSF1 (Q00613 whole entry): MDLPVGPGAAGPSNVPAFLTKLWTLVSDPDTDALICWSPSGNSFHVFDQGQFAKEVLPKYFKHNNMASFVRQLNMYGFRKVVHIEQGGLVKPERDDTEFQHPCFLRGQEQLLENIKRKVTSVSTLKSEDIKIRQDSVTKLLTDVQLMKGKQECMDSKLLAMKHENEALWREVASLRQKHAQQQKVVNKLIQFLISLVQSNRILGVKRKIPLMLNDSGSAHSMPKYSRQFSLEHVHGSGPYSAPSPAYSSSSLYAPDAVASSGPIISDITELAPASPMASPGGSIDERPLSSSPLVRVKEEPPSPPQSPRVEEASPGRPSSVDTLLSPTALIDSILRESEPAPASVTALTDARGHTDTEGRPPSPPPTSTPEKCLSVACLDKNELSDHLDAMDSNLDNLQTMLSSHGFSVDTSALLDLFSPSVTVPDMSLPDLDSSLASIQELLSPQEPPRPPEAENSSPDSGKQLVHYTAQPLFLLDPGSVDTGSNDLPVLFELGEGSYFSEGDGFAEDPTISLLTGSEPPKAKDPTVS
# Chain of ELF1 (P32519 whole entry): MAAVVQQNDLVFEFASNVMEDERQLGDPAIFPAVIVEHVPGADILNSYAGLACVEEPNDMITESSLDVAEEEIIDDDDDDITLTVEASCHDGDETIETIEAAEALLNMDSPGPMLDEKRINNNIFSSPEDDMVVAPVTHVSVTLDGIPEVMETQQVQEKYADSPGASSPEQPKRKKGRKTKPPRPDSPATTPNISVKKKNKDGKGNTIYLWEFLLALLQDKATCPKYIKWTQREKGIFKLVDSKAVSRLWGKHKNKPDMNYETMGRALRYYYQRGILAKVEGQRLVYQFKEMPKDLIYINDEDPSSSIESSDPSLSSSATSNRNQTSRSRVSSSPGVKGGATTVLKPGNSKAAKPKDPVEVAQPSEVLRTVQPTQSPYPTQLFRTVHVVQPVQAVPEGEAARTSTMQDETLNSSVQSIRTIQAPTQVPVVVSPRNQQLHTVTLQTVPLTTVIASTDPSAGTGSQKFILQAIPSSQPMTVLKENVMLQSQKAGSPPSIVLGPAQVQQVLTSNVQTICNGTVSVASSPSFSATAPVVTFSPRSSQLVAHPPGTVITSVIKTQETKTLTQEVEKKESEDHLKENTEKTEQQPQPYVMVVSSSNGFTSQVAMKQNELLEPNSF
# Chain of CRX (O43186 whole entry): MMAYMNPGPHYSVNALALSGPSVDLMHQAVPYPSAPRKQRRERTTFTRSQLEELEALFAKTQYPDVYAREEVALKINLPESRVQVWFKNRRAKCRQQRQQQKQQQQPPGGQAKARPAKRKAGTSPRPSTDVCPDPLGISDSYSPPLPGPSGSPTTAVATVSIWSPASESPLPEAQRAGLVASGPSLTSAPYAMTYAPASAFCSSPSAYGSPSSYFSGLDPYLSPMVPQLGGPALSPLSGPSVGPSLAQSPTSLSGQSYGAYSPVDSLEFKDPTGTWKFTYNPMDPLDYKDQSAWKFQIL
# Chain of SPIB (Q01892 whole entry): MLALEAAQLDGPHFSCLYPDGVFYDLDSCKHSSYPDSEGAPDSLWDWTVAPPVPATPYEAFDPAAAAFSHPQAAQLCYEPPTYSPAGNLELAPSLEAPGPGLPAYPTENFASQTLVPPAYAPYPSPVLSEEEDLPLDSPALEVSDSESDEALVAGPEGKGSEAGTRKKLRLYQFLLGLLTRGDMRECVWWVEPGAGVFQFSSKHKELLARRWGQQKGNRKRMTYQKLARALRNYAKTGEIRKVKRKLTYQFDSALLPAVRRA
# Chain of ETV1 (P50549 whole entry): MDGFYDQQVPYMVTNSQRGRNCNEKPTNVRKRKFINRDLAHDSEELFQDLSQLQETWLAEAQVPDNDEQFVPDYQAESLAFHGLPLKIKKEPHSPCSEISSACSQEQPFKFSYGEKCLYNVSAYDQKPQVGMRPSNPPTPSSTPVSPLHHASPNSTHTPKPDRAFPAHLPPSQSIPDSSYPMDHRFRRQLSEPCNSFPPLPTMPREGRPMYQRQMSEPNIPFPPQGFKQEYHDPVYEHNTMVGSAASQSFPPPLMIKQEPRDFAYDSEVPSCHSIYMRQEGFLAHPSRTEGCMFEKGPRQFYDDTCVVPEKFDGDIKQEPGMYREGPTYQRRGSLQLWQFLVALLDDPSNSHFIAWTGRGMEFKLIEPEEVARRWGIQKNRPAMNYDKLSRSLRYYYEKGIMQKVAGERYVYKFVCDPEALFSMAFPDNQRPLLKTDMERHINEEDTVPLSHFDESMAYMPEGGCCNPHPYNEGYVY
# Chain of ELF4 (Q99607 whole entry): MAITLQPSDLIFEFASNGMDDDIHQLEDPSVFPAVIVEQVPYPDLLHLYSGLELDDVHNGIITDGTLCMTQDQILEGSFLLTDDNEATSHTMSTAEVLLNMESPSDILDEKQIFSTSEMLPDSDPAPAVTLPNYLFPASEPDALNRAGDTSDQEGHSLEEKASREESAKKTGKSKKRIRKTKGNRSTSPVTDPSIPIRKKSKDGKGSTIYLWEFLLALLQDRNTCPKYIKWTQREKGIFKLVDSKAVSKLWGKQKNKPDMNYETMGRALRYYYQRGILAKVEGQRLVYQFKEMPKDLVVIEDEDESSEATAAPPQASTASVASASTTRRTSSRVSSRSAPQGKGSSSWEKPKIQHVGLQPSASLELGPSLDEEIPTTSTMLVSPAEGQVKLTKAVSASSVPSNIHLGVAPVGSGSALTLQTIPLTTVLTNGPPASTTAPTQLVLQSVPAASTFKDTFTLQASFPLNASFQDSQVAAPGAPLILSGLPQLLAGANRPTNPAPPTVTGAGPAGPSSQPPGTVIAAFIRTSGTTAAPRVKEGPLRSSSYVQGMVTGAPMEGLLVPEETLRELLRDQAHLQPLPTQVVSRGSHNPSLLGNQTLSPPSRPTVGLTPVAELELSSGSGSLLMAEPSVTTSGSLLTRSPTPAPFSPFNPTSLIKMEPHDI
# Chain of ETV5 (P41161 whole entry): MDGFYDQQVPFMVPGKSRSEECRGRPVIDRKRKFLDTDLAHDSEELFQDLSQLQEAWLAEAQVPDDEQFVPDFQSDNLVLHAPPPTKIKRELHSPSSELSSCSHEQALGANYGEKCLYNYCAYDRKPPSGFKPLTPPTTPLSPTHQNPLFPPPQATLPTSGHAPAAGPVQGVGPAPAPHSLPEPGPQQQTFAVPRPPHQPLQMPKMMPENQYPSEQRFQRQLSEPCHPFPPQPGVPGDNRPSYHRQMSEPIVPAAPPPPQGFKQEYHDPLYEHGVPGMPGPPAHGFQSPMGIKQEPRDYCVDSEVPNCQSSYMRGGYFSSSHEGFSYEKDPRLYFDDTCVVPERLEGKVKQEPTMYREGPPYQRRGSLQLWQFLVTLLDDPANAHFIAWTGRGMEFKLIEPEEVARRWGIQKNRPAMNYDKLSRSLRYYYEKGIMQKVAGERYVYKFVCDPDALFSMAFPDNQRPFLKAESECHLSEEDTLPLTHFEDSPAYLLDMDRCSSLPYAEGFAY
sequence,measurement,setting,value
ATCTCC,binding signal,FLI1,"1.61 fold enrichment (6-mer frequency, TF over GST control)"
same,binding signal,ELK1,"1.5 fold enrichment (6-mer frequency, TF over GST control)"
same,binding signal,GABPA,"1.56 fold enrichment (6-mer frequency, TF over GST control)"
same,binding signal,ERG,"1.51 fold enrichment (6-mer frequency, TF over GST control)"
same,binding signal,ELF1,"1.47 fold enrichment (6-mer frequency, TF over GST control)"
same,binding signal,EHF,"1.6 fold enrichment (6-mer frequency, TF over GST control)"
same,binding signal,SPI1,"1.37 fold enrichment (6-mer frequency, TF over GST control)"
same,binding signal,SPIB,"1.49 fold enrichment (6-mer frequency, TF over GST control)"
same,binding signal,ELK3,"1.42 fold enrichment (6-mer frequency, TF over GST control)"
same,binding signal,FEV,"1.5 fold enrichment (6-mer frequency, TF over GST control)"
same,binding signal,ETV5,"1.48 fold enrichment (6-mer frequency, TF over GST control)"
same,binding signal,HSF1,"1.67 fold enrichment (6-mer frequency, TF over GST control)"
same,binding signal,SPIC,"1.49 fold enrichment (6-mer frequency, TF over GST control)"
same,binding signal,ELF4,"1.57 fold enrichment (6-mer frequency, TF over GST control)"
same,binding signal,ELK4,"1.47 fold enrichment (6-mer frequency, TF over GST control)"
same,binding signal,ETV2,"1.48 fold enrichment (6-mer frequency, TF over GST control)"
same,binding signal,ELF3,"1.3 fold enrichment (6-mer frequency, TF over GST control)"
same,binding signal,CRX,"2.01 fold enrichment (6-mer frequency, TF over GST control)"
same,binding signal,ETV1,"1.57 fold enrichment (6-mer frequency, TF over GST control)"
